Screens as filed in PubChem BioAssay.
JMJD2A Tudor inh: blocks the human JMJD2A Tudor domain. O75164. AlphaScreen JMJD2A-Tudor / H3K4me3 peptide binding. Potency, µM (series often up to 114 µM), inactives show at the top dose activity change, negative = inhibition, usual class: inhibitors. 390,000 tested, 4.4% active. AID 504339; also: % is scaled to controls: 0 for no effect and ±100 for the full control effect; nearly all actives have a fitted effect of over 50% in size
HP1b chromo inh: HP1-beta chromodomain-methylated histone interaction inhibition; P83916; AlphaScreen HP1-beta / biotin-H3K9me3 peptide binding; Potency, µM (doses to about 114 µM), inactives show at the top dose activity change, negative = inhibition, usual class: inhibitors; 390,000 tested, 0.56% active; AID 540317; also: nearly all actives have a fitted effect of over 70% in size
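Compound inhibition of the preformed complex between 50 nM HP1-beta and 50 nM biotinylated H3K9me3 peptide was read by AlphaScreen. Buffer was PBS pH 7.4 with 0.01% Tween-20. Incubations ran 30 min at room temperature, with 10 ug/mL donor/acceptor beads.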
BAZ2B inh: blocks human BAZ2B | Q9UIF8 | AlphaScreen BAZ2B-H3K14Ac peptide displacement | Potency, µM (titrated, usually from 114 µM), inactives show at the top dose activity change, negative = inhibition, actives largely listed as inhibitors | 360,000 tested, 4.4% active | AID 504333; also: % is scaled to controls: 0 for no effect and ±100 for the full control effect; nearly all actives have a fitted effect of over 60% in size
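BAZ2B (50 nM) with biotin-H3(5-23)K14Ac peptide (50 nM) in PBS pH 7.4, 0.01% Tween-20, preformed 30 min, then compound 30 min at room temperature; top concentration 110uM. AlphaScreen streptavidin donor/nickel chelate acceptor beads (10 ug/mL final), 20 min dark, signal read.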
L3MBTL1 block: blocks human L3MBTL1; AlphaScreen L3MBTL1–H3K9me1 peptide binding; Potency, µM (titrated, usually from 57.1 µM), for inactives: top-dose activity, negative = inhibition, actives largely listed as inhibitors; 230,000 tested, 0.66% active; also: % is scaled to controls: 0 for no effect and ±100 for the full control effect; nearly all actives have a fitted effect of over 60% in size
Target sequence (Q9Y468 whole entry, looked up): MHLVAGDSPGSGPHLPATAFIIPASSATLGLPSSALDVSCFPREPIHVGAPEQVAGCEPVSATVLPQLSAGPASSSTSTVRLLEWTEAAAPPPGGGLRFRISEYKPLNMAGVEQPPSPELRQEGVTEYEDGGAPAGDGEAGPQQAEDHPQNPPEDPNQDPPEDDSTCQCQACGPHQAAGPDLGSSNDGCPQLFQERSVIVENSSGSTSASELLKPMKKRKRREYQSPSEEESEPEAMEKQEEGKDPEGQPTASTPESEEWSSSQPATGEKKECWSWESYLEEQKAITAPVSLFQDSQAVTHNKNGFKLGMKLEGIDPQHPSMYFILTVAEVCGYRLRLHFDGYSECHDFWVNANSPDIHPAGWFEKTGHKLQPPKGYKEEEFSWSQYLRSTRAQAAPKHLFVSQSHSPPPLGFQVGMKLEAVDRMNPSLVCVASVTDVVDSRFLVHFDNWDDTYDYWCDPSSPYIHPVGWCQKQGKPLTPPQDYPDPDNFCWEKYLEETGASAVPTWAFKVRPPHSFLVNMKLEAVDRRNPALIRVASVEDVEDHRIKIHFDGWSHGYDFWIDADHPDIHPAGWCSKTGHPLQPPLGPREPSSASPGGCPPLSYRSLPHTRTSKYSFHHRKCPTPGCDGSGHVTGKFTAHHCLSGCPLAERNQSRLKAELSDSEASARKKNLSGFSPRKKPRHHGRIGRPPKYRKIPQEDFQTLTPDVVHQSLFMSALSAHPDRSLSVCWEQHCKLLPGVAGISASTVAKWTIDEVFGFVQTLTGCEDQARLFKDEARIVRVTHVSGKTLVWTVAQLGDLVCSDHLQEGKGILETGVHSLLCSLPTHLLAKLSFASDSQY
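Displacement of a biotinylated histone H3(1-15) peptide monomethylated at Lys9 (75 nM) from L3MBTL1 (50 nM) was measured by AlphaScreen after a 30 min room-temperature compound incubation; cefsulodin titration served as intraplate control.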
G9a block: inhibitors of human histone lysine methyltransferase G9a. Q96KQ7. G9a H3K9 monomethylation, AlphaScreen, 2 h. 350,000 tested, 8.8% active. Potency, µM (highest dose often 102 µM), inactives show at the highest dose activity, negative = inhibition, most hits filed as inhibitors; also: % is scaled to controls: 0 for no effect and ±100 for the full control effect; nearly all actives have a fitted effect of over 75% in size
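Signal arises when biotinylated H3K9 peptide, once monomethylated, bridges streptavidin donor and antibody-captured acceptor beads. Enzyme at 20 nM was preincubated 15 min with test compounds; peptide 500 nM and SAM 20 uM then reacted for 2 h.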
* hit, by the source's call; ? = inconclusive; . = no result shown; [ ] = another dose, or the depositor's remark. Sampled rows, rich in hits. Any-hit rate of the full collection: about 11%. Calls follow the shape of the dose curve; as a rule, active = well fitted inhibition curve with a large enough effect; inconclusive = small, poorly fitted or top-dose-only effect; inactive = no such curve, though single readings can be large or run the other way. Potency is read from the fitted curve at half-maximal effect.

SMILES	JMJD2A Tudor inh	HP1b chromo inh	BAZ2B inh	L3MBTL1 block	G9a block
CC(c1ccccn1)N(C)C(=O)c1ccc2nc(Cc3ccccc3F)oc2c1 (stereo not drawn)	-9.0%	37.8%	-3.1%	.	16.9%
COc1ccc(NC(=O)c2c(NCc3sccc3C)sc3c2CCCC3)c(OC)c1	?	?	?	.	14.1µM*
CCOc1ccc(NC(=O)CSc2nnc(Cc3cccn3C)n2-c2ccc(OC)cc2)cc1	?	?	?	-5.7%	0.1%[12.7 µM]
CC1CN(C(=O)COc2ccc3ccccc3c2)CC(C)O1 (stereo not drawn)	0.0%	25.8%	.	-2.0%	.
Cc1cc2c(s1)c1cnn(Cc3ccc(Br)cc3F)c(=O)c1n2C	-21.9%	.	.	.	.
Cc1c(CCC(=O)NCc2cccc(Cl)c2)c(=O)oc2c(C)c(O)ccc12	-20.1%	25.4%	-10.3%	.	5.9%[59 µM]
N#C/C(=C\Nc1ccc2cn[nH]c2c1)c1nc(-c2ccc(Cl)cc2)cs1	0.3%	26.3%	12.3%	.	122.7%[59 µM]
COCCN(Cc1cc2cc(C)c(C)cc2nc1Cl)C(=O)Nc1ccccc1	-19.5%	3.3%	53.0%	6.2%	-14.7%[59 µM]
COc1ccc(Nc2cc(C)c3cc(NC(=O)COc4cccc(C)c4)ccc3n2)cc1	?	-4.6%	?	.	?
COC(=O)c1c(NC(=O)CS(=O)(=O)c2ccc(C)cc2)sc2c1CCCCC2	-24.7%	-6.7%	-12.2%	.	-28.8%[59 µM]
CC(=O)c1sc2c(c1C)c(=O)n(-c1ccc(Cl)cc1)c(=O)n2Cc1cc(=O)n2cc(Cl)ccc2n1	3.4%	23.6%	-0.8%	.	-5.3%[59 µM]
O=C(C[C@H]1C[C@H](C(=O)N2CCCCC2)[C@@]2(CCc3ccccc3)c3[nH]c4cc(-c5ccco5)ccc4c3CCN2C1=O)NCCN1CCOCC1	39.8µM*	20µM*	.	-16.1%	.
CCCCN(CCCC)S(=O)(=O)c1ccc(SCC(=O)OCC)c([N+](=O)[O-])c1	?	79.4µM*	-31.2%	.	-7.7%
CCC(CC)c1nnc(NC(=O)CCN2C(=O)c3ccccc3C2=O)s1	-13.2%	21.7%	-3.2%	-2.9%	-1.3%
CCc1ccc2occ(CC(=O)Nc3ccc(OC)c(Cl)c3)c2c1	3.1%	45.4%	-10.1%	.	-3.7%[59 µM]
CC(=O)NCc1ccc(C(=O)COC(=O)COc2ccccc2)s1	-9.5%	23.3%	-30.8%	-8.6%	20µM*
CC1=NN(c2ccccc2)C(=O)/C1=C/c1c(O)n(-c2ccc(F)cc2)[nH]c1=O	28.2µM*	?	39.8µM*	-0.7%	11.2µM*
O=c1c(O[C@@H]2O[C@H](CO)[C@@H](O)[C@H](O)[C@H]2O)c(-c2ccc(O)cc2)oc2cc(O)cc(O)c12	-15.4%	19.7%	.	-0.1%	.
CCOC(=O)c1cc(C#N)c(SCC(=O)Nc2ccc(C(C)=O)cc2)[nH]c1=O	1.7%	20.2%	-23.9%	2.9%	?
Cc1ccc(S(=O)(=O)CCC(=O)Nc2nc(C(C)(C)C)cs2)cc1	-20.5%	24.9%	-14.5%	.	17.8%
Cc1ccc(S(=O)(=O)c2nc(-c3ccc(F)cc3)oc2SCC(=O)NC2CCCCC2)cc1	1.0%	51.6%	30.4%	.	-8.9%[59 µM]
COc1ccc2c(C)c(CCC(=O)NCc3ccc(C)cc3)c(=O)oc2c1	-12.8%	26.0%	-6.3%	.	-0.6%[59 µM]
CC(=O)Nc1cccc(-c2nnc(SCC(=O)c3cc([N+](=O)[O-])ccc3Cl)o2)c1	-13.1%	13.1%	?	.	-38.5%[59 µM]
O=C(C[C@H]1C[C@H](C(=O)N2CCCCC2)[C@@]2(CCc3ccccc3)c3[nH]c4ccc(Cl)cc4c3CCN2C1=O)NCCCn1ccnc1	35.5µM*	-23.4%	.	-26.4%	.
COc1cc(/C=N/N2CCN(C3c4ccccc4-c4ccccc43)CC2)cc(OC)c1O	?	-11.0%	11.2µM*	-8.9%	1.58µM*
SMILES	JMJD2A Tudor inh	HP1b chromo inh	BAZ2B inh	L3MBTL1 block	G9a block
CCC(=O)Oc1ccc(C/C(=N\O)c2ccc(O)cc2O)o1	?	16.9%	?	31.6µM*	12.6µM*
Cc1nc2sccn2c1-c1nc(-c2cc3ccccc3o2)cs1	25.1µM*	-12.1%	?	9.3%	0.2%[59 µM]
COc1ccc(Cn2c(=S)[nH]c3cc(OC)c(OC)cc3c2=O)cc1	-3.5%	51.8%	-18.0%	-6.6%	-16.5%
Cc1[nH]c2ccccc2c1C(=O)COC(=O)c1ccc([N+](=O)[O-])s1	?	-6.0%	?	-13.9%	31.6µM*
Oc1ccc(N2CCN(C(c3ccccn3)c3nnnn3C3CCCC3)CC2)cc1 (stereo not drawn)	25.1µM*	?	-11.5%	-4.9%	1.78µM*
CN1CCc2c(sc(NC(=O)c3cc4cc([N+](=O)[O-])ccc4s3)c2C(N)=O)C1	.	.	?	.	25.1µM*
O=C(NC(=S)Nc1ccc(S(=O)(=O)Nc2nccs2)cc1)c1ccc(F)c(F)c1	-27.2%	?	-36.2%	-13.6%	?
O=C(Nc1nnc(SCCN2CCOCC2)s1)C1CC(=O)N(c2ccccc2)C1 (stereo not drawn)	-16.9%	36.2%	-0.8%	.	44.7µM*
Cc1[nH]n(-c2ccccc2)c(=O)c1C(c1cc(Cl)ccc1O)c1c(C)[nH]n(-c2ccccc2)c1=O	44.7µM*	?	?	.	?
Cc1ccc(C)c(NC(=O)Cn2c(=O)n(Cc3ccc4c(c3)OCO4)c(=O)c3ccccc32)c1	-8.2%	45.7%	-0.2%	.	-37.8%[59 µM]
Cc1ccc(CN(Cc2ccc(C)o2)C(=S)NCC(=O)O)cc1	-13.8%	7.9%	3.9%	8.5%	?
S=c1[nH]nc(-c2ccc(Cl)cc2Cl)n1-c1ccc(Cl)cc1	-25.3%	16.1%	?	7.5%	.
COCCCN(CC(=O)O)S(=O)(=O)c1cccc(Cl)c1	-6.2%	33.0%	-1.0%	15.1%	50.1µM*
Cc1ccc(S(=O)(=O)NNC(=O)c2cccnc2)cc1	-13.0%	11.1%	.	.	7.8%
COc1ccc2c(C)c(CC(=O)N3CCN(C(=O)C4COc5ccccc5O4)CC3)c(=O)oc2c1C (stereo not drawn)	17.8µM*	-21.1%	-1.5%	.	5.4%
CCOC(=O)CSc1nc2cc3c(cc2c(=O)n1CCCC(=O)NCCc1ccc(OC)c(OC)c1)OCO3	-8.3%	46.7%	-3.5%	.	-4.0%[59 µM]
Nc1ccccc1SCc1cn2ccccc2n1	-22.6%	17.0%	-9.4%	9.3%	50.1µM*
CCn1cc(/C=C(\NC(=O)c2ccc(OC)c(OC)c2)C(=O)NCCCn2ccnc2)c2ccccc21	?	13.2%	-35.5%	.	10.9%[59 µM]
CC(c1ccc(F)cc1)n1c(Cn2ncc3ccccc3c2=O)n[nH]c1=S (stereo not drawn)	12.6µM*	10.4%	0.9%	9.7%	48.0%
Cc1ccccc1/C=N/Nc1nc2ccccc2c(=O)n1O	-4.2%	-14.5%	-14.1%	.	14.1µM*
